This is a sample that favours compounds with a hit; in the whole collection about 2.4% have one here.
L3MBTL1 inh: inhibitors of human L3MBTL1; AlphaScreen L3MBTL1–H3K9me1 peptide binding; 230,000 compounds, 0.66% hits; AID 485360; Potency, µM (highest dose often 57.1 µM), inactives show top-dose activity, negative = inhibition, most hits filed as inhibitors; also: % is scaled to controls: 0 for no effect and ±100 for the full control effect; nearly all actives have a fitted effect of over 60% in size
Target sequence (Q9Y468 whole entry, looked up): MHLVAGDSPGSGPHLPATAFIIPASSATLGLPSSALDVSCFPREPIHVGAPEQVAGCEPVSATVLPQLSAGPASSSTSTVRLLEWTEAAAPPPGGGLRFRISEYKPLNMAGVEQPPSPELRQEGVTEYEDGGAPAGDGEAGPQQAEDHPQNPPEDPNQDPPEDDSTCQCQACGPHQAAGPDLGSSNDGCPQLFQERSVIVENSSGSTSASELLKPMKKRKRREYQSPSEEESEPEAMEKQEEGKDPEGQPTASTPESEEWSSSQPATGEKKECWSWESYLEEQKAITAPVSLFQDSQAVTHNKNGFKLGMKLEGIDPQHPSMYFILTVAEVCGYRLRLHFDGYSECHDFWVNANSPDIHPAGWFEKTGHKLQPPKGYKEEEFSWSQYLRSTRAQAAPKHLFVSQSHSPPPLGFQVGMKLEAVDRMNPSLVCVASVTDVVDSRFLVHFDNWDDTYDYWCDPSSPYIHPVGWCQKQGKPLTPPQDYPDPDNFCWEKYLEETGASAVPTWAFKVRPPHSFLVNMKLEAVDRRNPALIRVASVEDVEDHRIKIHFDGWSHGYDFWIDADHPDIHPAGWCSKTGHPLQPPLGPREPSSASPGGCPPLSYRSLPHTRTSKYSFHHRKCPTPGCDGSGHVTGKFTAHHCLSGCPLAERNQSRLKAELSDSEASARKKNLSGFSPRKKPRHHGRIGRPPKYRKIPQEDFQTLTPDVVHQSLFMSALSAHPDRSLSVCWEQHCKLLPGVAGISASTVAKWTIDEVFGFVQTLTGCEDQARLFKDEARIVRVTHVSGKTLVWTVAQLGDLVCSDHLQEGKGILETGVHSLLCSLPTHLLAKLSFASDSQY
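L3MBTL1 50 nM + b-AHA-H3(1-15)K9me1 75 nM, 30 min RT; compound added, 30 min RT; streptavidin donor/Ni-chelate acceptor beads 10 ug/mL each final, 30 min RT dark; AlphaScreen read.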
Pol beta inh: DNA polymerase beta (human) inhibition. P06746. Pol beta primer extension/strand displacement, fluorescence kinetic. Potency, µM (top dose mostly 114 µM), for the others: top-dose activity change, negative = inhibition, actives largely listed as inhibitors. 340,000 compounds, 1.3% hits. AID 485314; also: % is scaled to controls: 0 for no effect and ±100 for the full control effect
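Preincubation: enzyme (10 nM) with compound, 15 min, RT. Reaction: substrate added to 50 nM final. Reads: 0 and 10 min. Analysis: normalized, Hill fit.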
Pol eta inh-1: DNA polymerase eta (human) inhibition; recombinant Pol eta, fluorescent DNA replication assay; Potency, µM (highest dose often 114 µM), for inactives: top-dose activity change, negative = inhibition, hits mostly inhibitors; 390,000 compounds, 1.2% hits; also: % is scaled to controls: 0 for no effect and ±100 for the full control effect
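Fluorescent replication assay: 50 nM final substrate added after a 15 min room-temperature compound preincubation with 10 nM enzyme. Signal taken at 0 min and again at 10 min.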
Pol kappa inh-1: DNA polymerase kappa (human) inhibition. Q9UBT6. purified Pol kappa, fluorescent DNA synthesis assay, 10 min. Potency, µM (series often up to 107 µM), inactives show at the highest dose activity, negative = inhibition, hits mostly inhibitors. 400,000 compounds, 0.53% hits; also: % is scaled to controls: 0 for no effect and ±100 for the full control effect
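Readout: fluorescence, taken kinetically at 0 and 10 min. Conditions: 10 nM Pol kappa, 15 min RT compound preincubation, 50 nM substrate final. Controls: enzyme-free buffer wells.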
POLI inh: blocks human DNA polymerase iota activity; Pol iota fluorescent replication assay, 10 min; Potency, µM (top dose mostly 115 µM), for the others: at the highest dose activity, negative = inhibition, actives largely listed as inhibitors; 390,000 compounds, 1% hits
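Fluorescent replication assay read twice, at 0 min and 10 min after adding 50 nM (final) substrate. Enzyme (10 nM) and compounds were first incubated 15 min at room temperature; enzyme-free buffer wells were negative controls.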
Pol kappa inh-2: Pol kappa (human) inhibition, cherry-pick confirmation; shares compounds with Pol eta inh-1; purified Pol-kappa, fluorescent strand-displacement substrate; Potency, µM, hits mostly inhibitors; 920 compounds, 76% hits
Pol eta inh-2: Pol eta (human) inhibition, cherry-pick confirmation; shares compounds with Pol eta inh-1; Pol eta primer extension, TAMRA/BHQ fluorescence, 10 min; Potency, µM, actives largely listed as inhibitors; 2,600 compounds, 64% hits
* = called active by the depositor; [ ] = remark or other dose. Calls follow the shape of the dose curve; as a rule, active = well fitted curve in the direction sought with a large enough effect; inconclusive = small, poorly fitted or top-dose-only effect, or another doubt; inactive = no such curve, though single readings can be large; an effect the other way counts as inactive or inconclusive. Potency is read from the fitted curve at half-maximal effect.

How did O=C(Nc1ccc(S(=O)(=O)Nc2nccs2)cc1)c1ccc(=O)[nH]c1 do in these assays?
L3MBTL1 inh: -29%; Pol beta inh: 50µM*; Pol eta inh-1: 20µM*; Pol kappa inh-1: inconclusive; POLI inh: inconclusive; Pol kappa inh-2: 67*; Pol eta inh-2: 43*

Results for N#Cc1cc(C(=O)c2cc(F)ccc2O)cn(-c2nccs2)c1=O ?
L3MBTL1 inh: -4%; Pol beta inh: 18µM*; Pol eta inh-1: 28µM*; Pol kappa inh-1: inconclusive; POLI inh: inconclusive; Pol eta inh-2: inconclusive

Results for O=C1c2cccc3cccc(c23)C(=O)C1(O)O ?
Pol eta inh-1: -23%; Pol kappa inh-1: -6%; POLI inh: 112%

How did CN(Cc1ccco1)S(=O)(=O)c1nnc(NC(=O)c2ccccc2Cl)s1 do in these assays?
Pol beta inh: inconclusive; Pol eta inh-1: 50µM*; Pol kappa inh-1: inconclusive; POLI inh: inconclusive; Pol eta inh-2: inconclusive

What do the screens show for `CCCn1c(=O)c2c(C(=O)OCC)cc(-c3ccco3)nc2n(CCC)c1=O`?
Pol beta inh: 14%; Pol eta inh-1: -8%; Pol kappa inh-1: -8%; POLI inh: 7%

What do the screens show for `O=C(NCC1CCCO1)c1cc(-c2ccco2)nc2ccccc12` (configuration not stated)?
L3MBTL1 inh: inconclusive; Pol beta inh: 45µM*; Pol eta inh-1: 16µM*; Pol kappa inh-1: inconclusive; POLI inh: inconclusive; Pol eta inh-2: 85*

How did COc1ccc(C(=O)N2CCC3(CC2)CCN(c2ccncc2)CC3)cc1 do in these assays?
Pol kappa inh-1: 8%[60.1 µM]

How did Cc1cc(C)cc(-n2nnc(-c3nsc(NC(=O)c4ccccc4Cl)n3)c2C)c1 do in these assays?
Pol beta inh: 7.9µM*; Pol eta inh-1: inconclusive; Pol kappa inh-1: -11%; POLI inh: inconclusive; Pol kappa inh-2: inconclusive

How did COc1ccc(CN(Cc2ccccc2)C(=O)c2ccno2)cc1COc1ccc(NC(C)=O)cc1 do in these assays?
Pol kappa inh-1: 79µM*; POLI inh: 40µM*; Pol eta inh-2: inconclusive

How did CC1CCN(c2oc(-c3ccc(COc4ccc(Cl)cc4)o3)nc2C#N)CC1 do in these assays?
Pol beta inh: 0%; Pol eta inh-1: -23%; Pol kappa inh-1: 6%; POLI inh: 37%

What do the screens show for `COc1ccc(NC(=O)C2CCCN(c3nnc(C)c4c(C)n(-c5ccccc5)nc34)C2)cc1Cl` (configuration not stated)?
Pol beta inh: 71µM*; Pol eta inh-1: 35µM*; Pol kappa inh-1: inconclusive; POLI inh: -30%; Pol kappa inh-2: 17*; Pol eta inh-2: inconclusive

How did CCOC(=O)c1cc(-c2ccc(/C=C3/C(=O)NC(=O)C(C#N)=C3C)o2)ccc1Cl do in these assays?
L3MBTL1 inh: inconclusive; Pol beta inh: 35µM*; Pol eta inh-1: 28µM*; Pol kappa inh-1: inconclusive; POLI inh: inconclusive; Pol eta inh-2: 48*

Results for COc1ccc(-n2c(C)cc(/C=C/c3nc(O)c([N+](=O)[O-])c(=O)[nH]3)c2C)cc1 ?
L3MBTL1 inh: inconclusive; Pol beta inh: -5%; Pol eta inh-1: 20µM*; Pol kappa inh-1: 50µM*; POLI inh: inconclusive; Pol eta inh-2: inconclusive

How did Cc1ccc(OCC(=O)N/N=C\c2ccc(-c3cccc(C(=O)O)c3)o2)c(C)c1 do in these assays?
L3MBTL1 inh: 5.6µM*; Pol beta inh: 20µM*; Pol eta inh-1: 3.5µM*; Pol kappa inh-1: 50µM*; POLI inh: inconclusive; Pol eta inh-2: 30*

Results for O=C1c2ccccc2C(=O)N1c1ccc(O)cc1 ?
Pol kappa inh-1: -33%; POLI inh: inconclusive

How did O=c1cc(-c2ccc(O)c(O)c2)oc2ccc3ccccc3c12 do in these assays?
L3MBTL1 inh: -10%; Pol eta inh-1: inconclusive; Pol kappa inh-1: -24%; POLI inh: inconclusive

How did Cc1ccc(S(=O)(=O)N2CCN(C(=O)c3ccccc3)CC2)cc1 do in these assays?
Pol beta inh: -7%; Pol eta inh-1: -5%; Pol kappa inh-1: -13%; POLI inh: -2%

Results for CN(Cc1cc([N+](=O)[O-])c2cccnc2c1O)C1CCCCC1 ?
L3MBTL1 inh: -1%; Pol beta inh: -14%

How did Cc1ccccc1N=Nc1c(C)[nH]n(C(N)=S)c1=O do in these assays?
L3MBTL1 inh: 6%; Pol beta inh: inconclusive; Pol eta inh-1: -1%; Pol kappa inh-1: -20%; POLI inh: 4%

How did Cc1nn(-c2ccccc2)c(C)c1-c1cc(C(=O)N/N=C/c2ccc(O)cc2)[nH]n1 do in these assays?
L3MBTL1 inh: -6%; Pol beta inh: 10µM*; Pol eta inh-1: 28µM*; Pol kappa inh-1: 79µM*; POLI inh: 20µM*; Pol eta inh-2: 43*

Results for CS(=O)(=O)c1ccc(C(=O)Nc2ccc(-c3nc4ccccc4[nH]3)cc2)cc1 ?
Pol beta inh: 0%; Pol eta inh-1: 3%; Pol kappa inh-1: 6%; POLI inh: -22%

Results for Cc1c(CCC(=O)O)c(=O)oc2c(C)c3occ(-c4ccc(Cl)cc4)c3cc12 ?
Pol beta inh: 22µM*; Pol eta inh-1: 22µM*; Pol kappa inh-1: 89µM*; POLI inh: 13µM*; Pol eta inh-2: inconclusive

What do the screens show for `O=C(Cc1ccc(S(=O)(=O)N2CCOCC2)s1)NCC(=O)Nc1ccccc1Br`?
L3MBTL1 inh: 0%; Pol eta inh-1: -3%; Pol kappa inh-1: 3%; POLI inh: 30%

How did CC(C)(C)C(=O)Cn1c(=O)n(-c2ccc(Cl)cc2)c(=O)c2c3c(sc21)CCCC3 do in these assays?
Pol beta inh: -2%; Pol eta inh-1: -21%; Pol kappa inh-1: -3%; POLI inh: 17%

Screening results as filed in PubChem BioAssay.
